Only a selection was taken, and hits are over-represented in it overall.
CD40 NFkB inh: CD40 pathway inhibition in BL2 cells; BL2 NF-kB luciferase reporter, CD40L-induced, 4 h; inhibition, % at 10 µM; AID 1053188; 0.94% of 83,000 active;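 active = mean inhibition of at least 50% with a set share of replicates also reaching that level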;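 also: 0% = neutral control wells and 100% = IKK inhibitor VII at 50 µM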
The depositor's hits bear a star; [ ] = remark or other dose.

SMILES | CD40 NFkB inh
CN1CCN(C(CNS(=O)(=O)c2ccc(Br)cc2)c2ccc3c(c2)OCO3)CC1 (stereo not drawn) | -3
COc1cccc(NC(=O)N(C)C[C@H]2OCc3ccccc3-c3ccccc3C(=O)N([C@@H](C)CO)C[C@@H]2C)c1 | -6[25 µM]
C[C@@H]1CN(C)C(=O)c2ccccc2O[C@@H]1CN(C)S(C)(=O)=O | -1
COCCN(C(=O)CSc1nnc(C(F)(F)F)n1C)c1c(N)n(CC(C)C)c(=O)[nH]c1=O | -13
CCOC(=O)c1cn2nc(N3CCCC3)ccc2n1 | -2
COc1cc2c(cc1OC)CN(CC(=O)NC(=O)NC(C)(C)C)CC2 | 0
CCNC(=O)[C@@H]1[C@@H](CO)[C@@H]2Cn3c(cccc3=O)[C@@H]2N1C(=O)CC1CC1 | 3[25 µM]
COc1cccc(S(=O)(=O)N2[C@@H]3CNC[C@H]2C3c2ccc(/C=C/c3ccccc3)cc2)c1 (stereo partly drawn) | -4[25 µM]
CC1(C)Oc2ccc(C#N)cc2C(N2CCCC2=O)C1O (stereo not drawn) | -2[25 µM]
C[C@H]1CN([C@@H](C)CO)C(=O)c2c(c3ccccc3n2C)-c2ccccc2CO[C@@H]1CN(C)S(=O)(=O)c1ccc([N+](=O)[O-])cc1 | 50*[25 µM]
O=C(C1CCCC1)N1CC(=O)N2[C@H](CO)[C@@H](c3ccc(C#CCc4ccccc4)cc3)[C@@H]2C1 | 39
O=C(O)c1cc(-c2ccccc2)nc2ccccc12 | -4
C[C@H]1CN(C)C(=O)Cc2cc(N(C)C)ccc2O[C@@H]1CN(C)C(=O)OC(C)(C)C | -27
Cn1c(CO)nc2cc(N)ccc21 | 50*
COc1ccc(-c2nc(-c3ccccn3)ncc2S(C)(=O)=O)cc1 | 9
CNC[C@H]1Oc2ccc(NC(C)=O)cc2CC(=O)N(C)C[C@@H]1C | 7
COc1ccc(S(=O)(=O)N2CC[C@@H]3[C@@H](CO)Nc4ccc(-c5ccccc5F)cc4[C@@H]32)cc1 | 17[25 µM]
Cc1cc(C(=O)Nc2c(C)n(C)n(-c3ccccc3)c2=O)c(C)o1 | 5
Cc1nc(-c2ccc(F)cc2)c(CC(=O)N(C)CC(=O)Nc2ccccc2C(F)(F)F)s1 | 6
COC(=O)c1c(C(=O)OC)c(C)n(Cc2ccco2)c1C | 11
O=C(NC1CCC1)[C@@H]1[C@@H](CO)[C@@H]2Cn3c(ccc(-c4ccncc4)c3=O)[C@@H]2N1CC1CC1 | -3[25 µM]
CN(C)C(=O)c1cccc(-c2ccc(C3[C@@H]4CN(S(=O)(=O)c5ccccc5F)C[C@H]3N4)cc2)c1 (stereo partly drawn) | 7
CC(C)NC(=O)Nc1cccc2c1O[C@@H](CN(C)C(=O)OC(C)(C)C)[C@@H](C)CN(C)C2=O | -13
O=C(c1ccccc1)N1CCN(C2CCCCCC2)CC1 | -3
CCCNC(=O)N1C[C@@H]2N[C@H](C1)C2c1ccc(-c2cccc(OC)c2)cc1 (stereo partly drawn) | -2
SMILES | CD40 NFkB inh
O=C(O)CCC(=O)Nc1ccc(Br)c(Cl)c1 | 36*
CC(C)N(C[C@H]1[C@H](c2ccccc2)[C@@H](CO)N1S(C)(=O)=O)C(=O)CN(C)C | -5[25 µM]
COc1cccc(NC(=O)C[C@@H]2CC[C@@H]3[C@@H](COc4ccc(NC(=O)C5CCCC5)cc4C(=O)N3C)O2)c1 | -1
OC(CNc1ccnc2cc(Cl)ccc12)CNC1CCCCC1 (stereo not drawn) | -8
C=C1C(=O)OC2C1CCC(C)C1C=CC(=O)C12C (stereo not drawn) | 25
COc1ccc2c3c(n(C)c2c1)[C@@H](CO)N(CC1CC1)CC31CCN(C(=O)NC2CCCC2)CC1 | -7[25 µM]
CSc1nnc(NC(=O)c2nc(S(=O)(=O)Cc3ccccc3)ncc2Cl)s1 | 102*
O=C1c2cccnc2C(=O)N1C1CCCCC1 | 8
COc1ccc(S(=O)(=O)N(C)C[C@@H]2OCCCC[C@H](C)Oc3ccc(NC(=O)Nc4ccc(C(F)(F)F)cc4)cc3C(=O)N([C@@H](C)CO)C[C@@H]2C)cc1 | -6
CCOC(=O)COc1ccc2nsnc2c1Cl | 9
O=C(Nc1nnc(C2CC2)s1)c1cc2ccccc2o1 | -60
CO/N=C(\Cn1ncc(N2CCOCC2)c(Br)c1=O)c1ccc(Cl)cc1 | 25
c1ccc(CCNc2nc(-c3ccccn3)nc3ccccc23)cc1 | 43*
Cc1csc(N=Nc2ccc(N(C)C)cc2)[n+]1[O-] | 80*
O=C(CC(F)(F)F)N1C[C@H]2[C@@H](c3ccccc31)[C@H](CO)N2C(=O)C1CC1 | -4
C[C@@H]1CN([C@@H](C)CO)C(=O)c2c(c3ccccc3n2C)-c2ccccc2CO[C@H]1CN(C)S(=O)(=O)c1ccc([N+](=O)[O-])cc1 | 55*[25 µM]
CC1CCN(Cc2nc(Cl)c3c4c(sc3n2)CCC4)CC1 | -5
CCCC#Cc1ccc([C@H]2[C@@H](CO)N(C(=O)NC(C)C)[C@@H]2CNC(C)=O)cc1 | 14[25 µM]
N#C[C@H]1[C@H](c2ccc(C#Cc3ccccc3F)cc2)[C@@H](CO)N1C(=O)C1CCC1 | 62*
CN1c2ccc(-c3cccc(F)c3)cc2[C@H]2[C@H](CCN2C(=O)c2ccc3c(c2)OCO3)[C@@H]1CO | -7[25 µM]
C[C@H]1COCn2nncc2CC[C@@H](Cc2ccccc2)C(=O)N1 | 6
CCN1C(=O)C(CC(=O)Nc2ccc(F)cc2)N(Cc2ccco2)C1=S (stereo not drawn) | 37*
CCOC(=O)c1c(-c2ccc(C)o2)csc1NC(=O)COC(=O)c1cccs1 | 80*
COc1ccc2cc(-c3cc(C(=O)O)c4ccccc4n3)ccc2c1 | 83*
CCC(=O)NC(c1ccc(OC)cc1)c1cc(Cl)c2cccnc2c1O (stereo not drawn) | 8
SMILES | CD40 NFkB inh
O=C1CC(c2ccc3c(c2)OCO3)Sc2nc3ccccc3n21 (stereo not drawn) | 60*
COc1ccc(-c2ccc3c(c2)[C@@H]2[C@@H](CCN2C(=O)C2CC2)[C@H](CO)N3C)cc1 | 40
O=C(C1CCCCC1)N1C[C@H]2[C@@H](c3ccccc31)[C@H](CO)N2CC1CCOCC1 | -3[25 µM]
Cn1ncc(Br)c1C(=O)O | 1
CCCC(=O)Nc1ccc2c(c1)OC[C@@H](C)NC[C@@H](C)[C@@H](OC)CN(C)C2=O | -2[25 µM]
Cc1cccc(S(=O)(=O)N2CC[C@@H]3[C@H]2c2cc(C4=CCCCC4)ccc2N[C@@H]3CO)c1 | 2
CC1CC(C)C(=O)C(C(CC2CC(=O)NC(=O)C2)OC(=O)CC(=O)c2ccccc2)C1 (stereo not drawn) | 56*
C[C@@H]1CC=CC[C@@H](c2ccc3c(c2)OCO3)NC(=O)[C@@H](C)N(C)C(=O)c2ccccc2O1 (mixture of isomers) | 19[25 µM]
CC(C)NC(=O)Nc1ccc2c(c1)CC(=O)N(C)C[C@@H](C)[C@H](CN(C)C)O2 | 3
O=C(Nc1ccccc1)c1ccc(-c2ccc([N+](=O)[O-])cc2)o1 | -47
O=C(C1CCCC1)N1CC(=O)N2[C@@H](CO)[C@@H](c3ccc(C#CCc4ccccc4)cc3)[C@@H]2C1 | 55*
